{
  "source": "ChEMBL document CHEMBL4513216",
  "about": "“Probing the Open Global Health Chemical Diversity Library for Multistage-Active Starting Points for Next-Generation Antimalarials” (ACS Infect Dis, 2020)",
  "note": "About 8,600 (12%) of roughly 69,000 compounds showed an effect of 50% or more. This is one part of a sample in which strong results are shown more often than they occur.",
  "data": [
    {"system": "Plasmodium berghei", "experiment": "Screen against P. berghei liver stage (PbLuc), transformed with Luciferase, at 10uM", "type": "functional, HepG2", "conditions": "tested at 10 uM", "units": {"INHIBITION": "%"}, "values": [
      {"smiles": "Cc1ccc(C2(CN3CCN(Cc4cncn4C)CC3)CC2)cc1", "INHIBITION": -32.7},
      {"smiles": "NCC(=O)N1CCC2(CC1)CN(C(=O)Cc1ccc(Cl)cc1)CCO2", "INHIBITION": -26.3},
      {"smiles": "CCC[C@H]1CN(Cc2cscn2)C[C@@H]1NC(=O)C1(COC)CCC1", "INHIBITION": 48.5},
      {"smiles": "CCOc1cccc(CNC(=O)CN2CCC3(CCOC3)C2)c1", "note": "(centres undefined)", "INHIBITION": 61.9},
      {"smiles": "COCC(C)Nc1ccc(-c2nc(Cc3ccc(F)cc3)no2)cn1", "note": "(centres undefined)", "INHIBITION": 49},
      {"smiles": "Cc1cc(C2CCCN2C(=O)NCc2cccc(F)c2)on1", "note": "(centres undefined)", "INHIBITION": 23.2},
      {"smiles": "Cc1cc(CSCc2csc(CS(C)(=O)=O)n2)no1", "INHIBITION": 19.4},
      {"smiles": "COc1ccc(Cc2ncc3c(n2)CN(C(=O)C(C)(C)OC)C3)cc1", "INHIBITION": 11.2},
      {"smiles": "CCN(Cc1ccc2c(c1)OCO2)Cc1nc2c(cnn2C)c(=O)[nH]1", "INHIBITION": -6.14},
      {"smiles": "O=C(NCc1nnc2n1CCC2)c1ccc(C2CCCO2)s1", "note": "(centres undefined)", "INHIBITION": -1.7},
      {"smiles": "O=C(c1c[nH]nn1)N1CCCC1C1CCCCC1", "note": "(centres undefined)", "INHIBITION": 53.8},
      {"smiles": "Cc1cc(C)cc(N2CC(c3nnc(N)s3)CC2=O)c1", "note": "(centres undefined)", "INHIBITION": -11.4},
      {"smiles": "Cc1[nH]c(=O)[nH]c(=O)c1CN1CCCC(CCc2ccc(F)cc2F)C1", "note": "(centres undefined)", "INHIBITION": -13.5},
      {"smiles": "Cn1ccnc1CN1C(=O)CO[C@H]2CN(CCCc3ccccc3)C[C@H]21", "INHIBITION": 27.5},
      {"smiles": "Fc1ccccc1CN1CCCC2(CCN(c3ncccn3)C2)C1", "note": "(centres undefined)", "INHIBITION": 74.9},
      {"smiles": "CCOCC1CN(C(=O)c2ccncn2)Cc2cnn(C)c21", "note": "(centres undefined)", "INHIBITION": 1.48},
      {"smiles": "O=C(NCCCF)N1CCC(n2ccc(C(F)(F)F)n2)CC1", "INHIBITION": 36.3},
      {"smiles": "CC(C)Cn1ccc2c(NC(=O)c3n[nH]c4c3CCC4)cccc21", "INHIBITION": 90.8},
      {"smiles": "Cc1nc[nH]c1CN1CCCC12CCN(c1nc3ccccc3s1)CC2", "INHIBITION": 76.6},
      {"smiles": "COCCNC(=O)[C@H]1CN(Cc2scnc2C)C[C@H]2OCC[C@@H]12", "INHIBITION": -44.8},
      {"smiles": "O=S(=O)(C1CC1)N1C[C@H]2CCC[C@@]2(COCc2ccccn2)C1", "INHIBITION": 43.9},
      {"smiles": "CCC(O)CN1CCN(C(=O)c2cccn2Cc2cccnc2)CC1", "note": "(centres undefined)", "INHIBITION": 7.12},
      {"smiles": "CS(=O)(=O)CCN1CCSCC1c1ccc(Cl)cc1", "note": "(centres undefined)", "INHIBITION": 59.7},
      {"smiles": "CC(C)CCn1nc(CNc2ccc(Br)cc2)nc1O", "INHIBITION": 44.9},
      {"smiles": "Cc1cc(-c2cnn(CCNC(=O)CCn3cccn3)c2C2CC2)on1", "INHIBITION": -1.85},
      {"smiles": "O=C(c1ccnc(C2CCNCC2)c1)N1CCCC(CO)C1", "note": "(centres undefined)", "INHIBITION": 23.9},
      {"smiles": "O=C(CCNC(=O)c1ccoc1)Nc1cc(F)cc(F)c1", "INHIBITION": 54.5},
      {"smiles": "COc1c(C(=O)NC(C)CC(=O)c2cccs2)c(C)nn1C", "note": "(centres undefined)", "INHIBITION": 36.7},
      {"smiles": "COCc1cnc2n1CCN(C(=O)c1cn(C)c3ccccc13)C2C", "note": "(centres undefined)", "INHIBITION": 16.8},
      {"smiles": "O=C1CC(NCc2ccc(OC(F)F)cc2)CN1Cc1cccc(F)c1", "note": "(centres undefined)", "INHIBITION": 0.38},
      {"smiles": "CCn1nc2c(cc1=O)CN(c1ncnc3sccc13)CC2", "INHIBITION": 79.9},
      {"smiles": "Cc1ocnc1C(=O)Nc1ccc(-c2nnc(N(C)C)o2)cc1", "INHIBITION": -128},
      {"smiles": "CC(C)n1cc(-c2c(C#N)c(N)nc3c2COCC3)cn1", "INHIBITION": 34.5},
      {"smiles": "CC(C)c1nnc2ccc(N3CCC(C(=O)NC4CC4)CC3)nn12", "INHIBITION": -18.9}
    ]}
  ]
}
